Changes are numbered by the printed parent chain. Whole data set: some 5,800 sequences, median “enrichment r” near 0.68, cut for the highest 2% near 11. The sample as a whole holds a higher share of the highest values than the screen did.
T1: UNK ZnF1-6 (called full-length) (human, UniProt Q9C0B0 30-357)
T1 sequence: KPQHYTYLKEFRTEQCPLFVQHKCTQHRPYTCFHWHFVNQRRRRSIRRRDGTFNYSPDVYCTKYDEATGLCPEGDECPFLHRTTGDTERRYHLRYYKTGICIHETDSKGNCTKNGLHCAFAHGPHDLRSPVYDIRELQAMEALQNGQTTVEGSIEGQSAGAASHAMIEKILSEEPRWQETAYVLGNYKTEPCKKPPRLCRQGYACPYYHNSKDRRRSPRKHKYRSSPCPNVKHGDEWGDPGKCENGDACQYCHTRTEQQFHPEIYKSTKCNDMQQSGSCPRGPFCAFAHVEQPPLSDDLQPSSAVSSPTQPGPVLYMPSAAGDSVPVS

B1: chr3:129431351:129431457:-|3pUTR|ENSG00000129071|unk|total|mutant (ssRNA)
RNA: GGGAGUUCUACAGUCCGACGAUCACUUCAAAAAAGCUUAAUUAAGUACAACCAACCACCUUUCCAGCCACCGAGAUUUUAAUCCGCCCAACCCGAAGCCCCGUGUGUGUGCUUUCUUAAUGUGUGUGCCAAUGGUGGAUCUUUCAACAGAGGAUUGAGCAUCA
B2: chr11:61873518:61873813:-|three_prime_utr|ENSG00000221968|control|control|control (ssRNA)
RNA: GGGAGUUCUACAGUCCGACGAUCCCCUCACAUGUGUAUUCAGCAGCCCUAUGGCCUUGGCUCUGGGCCUGAUGGGACAGGGGUAGAGGGAAGGUGAGCAUAGCACAUUUUCCUAGAGCGAGAAUUGGGGGAAAGCUGUUAUUUCAACAGAGGAUUGAGCAUCA
B3: chr1:225494445:225494546:-|3pUTR|ENSG00000154380|msi1|total|mutant (ssRNA)
RNA: GGGAGUUCUACAGUCCGACGAUCUUGGGUGUUCCCUCUUCUUAUUUUCUCUCUGCCCACCUUGACACAGUAACUUCCUCUUACCGUCAAGAUGAUGAUUAAGUGUUUAAUUUUUAUUCCAUUUUGUUCUGCAACACGUUCAGGCAACAGAGGAUUGAGCAUCA
B4: ENSG00000070961:be:win_5551|3pUTR|ENSG00000070961|bound_else_gene|NA|bound_elsewhere_windowed (ssRNA)
RNA: GGGAGUUCUACAGUCCGACGAUCAAUUGUACAUUUAUUCAUCAGGUAUUUAUAGUGAAUCAUACUGUAAAAAAGAGGUAGCAUGAUAUGCUGGAAAGCAUAUUAGACUAGGAGUCAAGACCUGGUUUCUAGUCUUGGUUUUGCCAACAGAGGAUUGAGCAUCA
B5: chr6:52791370:52791857:-|three_prime_utr|ENSG00000243955|control|control|control (ssRNA)
RNA: GGGAGUUCUACAGUCCGACGAUCGCUAAUGAACUCUUUCAAAUUAUAUGCUAAUUAAAUAAUACAACUCCUAUUCGCUGACUUAGUUAAAAUUGAUUUGUUUUCAUUAGGAUCUGAUGUGAAUUCAGAUUUCCAAUCUUCUCCCAACAGAGGAUUGAGCAUCA
B6: chr11:58422334:58423261:-|CDS|ENSG00000172365|control|control|control (ssRNA)
RNA: GGGAGUUCUACAGUCCGACGAUCACACACUAGUGAGGUGAUUCUGGUUUUUAUGUCAAGCUUUAAUAUCUUUUUUGUUCUUCUAGUUAUCUUUAUCUCCUACUUGUUCAUAUUCAUCACCAUCUUGAAGAUGCAUUCAGCUAACAACAGAGGAUUGAGCAUCA
B7: chr16:18805221:18805325:-|3pUTR|ENSG00000157106|unk|FALSE|bound_elsewhere (ssRNA)
RNA: GGGAGUUCUACAGUCCGACGAUCAAGAAUUCUAUGUUCUGAAAUGCACACUUUUAGAAUGUUUUUCUUUGAAAACAGGCUAAUAGUUUUUUCUUUUUUUGACAAAGUUUCAGCUCCUCUUUAAAGUUAUUGUGUCAUUUUUCUCAACAGAGGAUUGAGCAUCA
B8: chr12:64147824:64147925:+|3pUTR|ENSG00000196935|unk|FALSE|unique (ssRNA)
RNA: GGGAGUUCUACAGUCCGACGAUCCAUCUCUGUGGUGUCUUUGUUCCUUUCCUUUCAUUCAUCACUACUUUCUCCUUGACAGCUAGCUUGCAUUAAAUAAUGUGAAACUUUUACCUUUAAAAUAUUUUUUUAUCUCACUUUCAUCAACAGAGGAUUGAGCAUCA
B9: chr3:125228010:125228111:-|3pUTR|ENSG00000163848|msi1|total|mutant (ssRNA)
RNA: GGGAGUUCUACAGUCCGACGAUCAGUUCUCUUCAUAUUUCAUAACUACAUUUCAAUAAUUCUAAACUUUCUACAUUGAUUUUCCGAUACUUAUUUUUCAAGCUUGGUUUCUCAGCUGAUCAGAUGAAUUUAUUCAACUUCAAUCAACAGAGGAUUGAGCAUCA
B10: chr3:125228010:125228111:-|3pUTR|ENSG00000163848|msi1|FALSE|unique (ssRNA)
RNA: B9 RNA with C83U, C84A
B11: chr20:3933335:3933436:-|3pUTR|ENSG00000101236|msi1|total|mutant (ssRNA)
RNA: GGGAGUUCUACAGUCCGACGAUCUUACAACACCUGCUAUCAAAUCAUCUAAGCUGAAAACAUGAGAUGCGCUUGGAAAGGCCCCGUCAGAAGCCAUUUCCUCUUAUCAUUUCCCUCUCCUAUGCACCAGUAAGGCCCGUCCAGCAACAGAGGAUUGAGCAUCA
B12: chr7:103374401:103374592:-|CDS|ENSG00000170615|control|control|control (ssRNA)
RNA: GGGAGUUCUACAGUCCGACGAUCCCUGCCCUAUGGGAGCUGCUGUUCCACAGCAUUCAUGAUGCAGUUUUAGGCAGCCAACUUAGAGAGGCACUUGCUGAACAGGAAGCCUCGGCUCCCCCUUCCCAGGAGGACUUGGAGCCCCAACAGAGGAUUGAGCAUCA
B13: chr11:134247321:134247422:+|3pUTR|ENSG00000151502|unk|FALSE|unique (ssRNA)
RNA: GGGAGUUCUACAGUCCGACGAUCCCUUUUCAGAGCAUGAGGUCAGGCUCUGUAUCCCUCCUUUUCCUAGCUGAUAUUCUAACUAGAAGCAUUUGUCAAUUCCUUUGCCUCCCAACUGACAACACACGUUCAUUUUCCAACCUUCAACAGAGGAUUGAGCAUCA
B14: chr1:88684422:88684524:+|5pUTR|ENSG00000065243|unk|total|mutant (ssRNA)
RNA: GGGAGUUCUACAGUCCGACGAUCUCGAUGAACCGGACGGAAUAAGCCGCGCCUCCAGCAGGGGCUGCGCCUCCAUGAAUCCCCCGUUGUUUUUUUUUUUUUCUUUCUCUCCCCUCUCCUCACCCCCACCCCGAGCCCCGUCCCCAACAGAGGAUUGAGCAUCA
B15: chr11:64204363:64204470:+|3pUTR|ENSG00000168439|unk|FALSE|unique (ssRNA)
RNA: GGGAGUUCUACAGUCCGACGAUCGCCCUCGAGUUCCAUGUCUCUUUCCCCUGCCCCUAGUUGCUGUCUCGGCUGCUCUCCCAUAGUUGGUUUUUUUUUUAUUUGGGGCAGUGGGCAUGUUAUGGGGAGGGGAGGGGGUUCUUCCAACAGAGGAUUGAGCAUCA
B16: chr17:58090057:58090109:+|3pUTR|ENSG00000264364|msi1_unk|FALSE|overlapping (ssRNA)
RNA: GGGAGUUCUACAGUCCGACGAUCGGGUAGGAUUAGCUUGAAUCUUUUUUUUCUUUACAUUUUUCUCCUGUCUGCUCCCUGCUUAGCCCUCAGUUUCCUCAUUCCUCUGGAGUUCUCUUAGAGCAGCCCCUGUUGUUAGUUGGCCAACAGAGGAUUGAGCAUCA
B17: chr5:97028609:97028710:+|3pUTR|ENSG00000113441|msi1|FALSE|bound_elsewhere (ssRNA)
RNA: GGGAGUUCUACAGUCCGACGAUCUUGCAAAAGCCAAGGUAAAGCCAGGAUCGCUGCCAAGUUGUUUGCACUCUUUGGAGUUCUAGUUAGCUCAGGGCCUGACUGUAUUUUUCAUCCAUCUUUUCUGAAGUGUCUUUGGGCAGUCAACAGAGGAUUGAGCAUCA
B18: chr14:75134463:75134564:-|3pUTR|ENSG00000170348|msi1|FALSE|unique (ssRNA)
RNA: GGGAGUUCUACAGUCCGACGAUCCUGUUUGGACUAUGUUUUCUUUUCUUCUCCCACUUGCUCAGCAGCUUGGGCUUCCAUUCUAGUUCUUUUACCAAGAUUUUUGUGUGACCAUGUUGACUUCAUUUGGAUUGCCCUCUUUCACAACAGAGGAUUGAGCAUCA
B19: chr8:100258838:100258944:-|CDS|ENSG00000034677|unk|FALSE|unique (ssRNA)
RNA: GGGAGUUCUACAGUCCGACGAUCAGUGAAUUUGAGGCUCCAUCCCUCAGUGACAGUAUGCCUUCUGUAGCAGAUUCUCACUCUAGUCAUUUUUCUGAAUUUAGUUGUUCUGACCUAGAAAGCAUGAAAACUUCUUGUAGUCAUCAACAGAGGAUUGAGCAUCA
B20: chr1:228494639:228494729:+|3pUTR|ENSG00000168159|msi1_unk|FALSE|overlapping (ssRNA)
RNA: GGGAGUUCUACAGUCCGACGAUCGCCAUCGUGUCUCAUCUUGCUGUUAUCUCUAGCUCUUUCCCUCCUCCCAUUUCCUUUAGUAGUUGAAUUUUGCAAAGCUUGUAGCAGUAGCUCAGUUGCCUGCAGCAUCCUUGUGUGUAGCAACAGAGGAUUGAGCAUCA
B21: chr22:21921976:21922077:-|3pUTR|ENSG00000100034|msi1|FALSE|unique (ssRNA)
RNA: GGGAGUUCUACAGUCCGACGAUCGACUGCAGUGGGCUCGGAUAGGCCCAUUGAGGUUUUUAGAAAAGCAGGAUUUGUUUUGUUAGGGAGGCAUGAUUUUGGUGAGAUCUUUCUGGAAGAGUUUUCCGCCUCUUUGUGAUGCUGCAACAGAGGAUUGAGCAUCA
B22: chr16:87831719:87831834:-|3pUTR|ENSG00000103257|msi1_unk|total|mutant (ssRNA)
RNA: GGGAGUUCUACAGUCCGACGAUCCCUGCGUUUGGAGGCCCCUGGGCUCUCACCCAGUCCCCACCCGCCUGCAGAGAGGGAACCCGGGCACCCCUUGUUUCUGUUGUUCCCGUGAAUUUUUUUCGCUAUGGGAGGCAGCCGAGGCAACAGAGGAUUGAGCAUCA
B23: chr1:180885099:180885158:+|3pUTR|ENSG00000143324|msi1_unk|FALSE|overlapping (ssRNA)
RNA: GGGAGUUCUACAGUCCGACGAUCAGCUGAAGCUAUGCCUUAUUAUGCAUCCACAUGUAUGGUCCCUGUAGCGUGACCUUUACUAGCUCUGAAUCAGAAGACAGAGCUAUUUCAGAGGCUCUGUGUGCCCUCACUAGAUAGUUUCAACAGAGGAUUGAGCAUCA
B24: chr1:88684422:88684524:+|5pUTR|ENSG00000065243|unk|FALSE|unique (ssRNA)
RNA: B14 RNA with C83U, C84A

Biological target: T1, UNK ZnF1-6 (called full-length)
Assay: nsRBNS (natural sequence RNA bind-n-seq); RBNS binding buffer (assumed for nsRBNS): 25 mM Tris pH 7.5, 150 mM KCl, 3 mM MgCl2, 0.01% Triton X-100, 500 ug/ml BSA, 20 U/ml SUPERase-In, 4 C; UNK is unkempt and MSI1 is Musashi-1; names of the RNAs are library labels; protein concentration not given here; high values mean tight binding

**Q.** With B1 as the binder, how does the binding signal read?
**A.** Its binding signal is 0.636 enrichment R.

**Q.** Which binding signal does the source give for B2 here?
**A.** The binding signal was 1.12 enrichment R.

**Q.** For B3, which binding signal is on record?
**A.** Its binding signal is 0.642 enrichment R.

**Q.** With B4 as the binder, how does the binding signal read?
**A.** Its binding signal is 0.3 enrichment R.

**Q.** B5 was tested. Which binding signal did it give?
**A.** The binding signal was 6.55 enrichment R.

**Q.** With B6 as the binder, how does the binding signal read?
**A.** The binding signal was 12.5 enrichment R.

**Q.** Which binding signal does the source give for B7 here?
**A.** The binding signal was 0.773 enrichment R.

**Q.** How did the binding signal turn out when B8 was run?
**A.** Its binding signal is 10.6 enrichment R.

**Q.** For B9, which binding signal is on record?
**A.** Its binding signal is 15.6 enrichment R.

**Q.** Which binding signal does the source give for B10 here?
**A.** The binding signal was 3.33 enrichment R.

**Q.** Which binding signal does the source give for B11 here?
**A.** Its binding signal is 0.525 enrichment R.

**Q.** Which binding signal does the source give for B12 here?
**A.** The binding signal was 0.733 enrichment R.

**Q.** For B13, which binding signal is on record?
**A.** Its binding signal is 2.72 enrichment R.

**Q.** For B14, which binding signal is on record?
**A.** The binding signal was 3.43 enrichment R.

**Q.** Which binding signal does the source give for B15 here?
**A.** The binding signal was 20.5 enrichment R.

**Q.** With B16 as the binder, how does the binding signal read?
**A.** The binding signal was 4.34 enrichment R.

**Q.** How did the binding signal turn out when B17 was run?
**A.** The binding signal was 0.475 enrichment R.

**Q.** With B18 as the binder, how does the binding signal read?
**A.** The binding signal was 0.995 enrichment R.

**Q.** B19 was tested. Which binding signal did it give?
**A.** Its binding signal is 13.2 enrichment R.

**Q.** How did the binding signal turn out when B20 was run?
**A.** The binding signal was 14.7 enrichment R.

**Q.** With B21 as the binder, how does the binding signal read?
**A.** The binding signal was 0.813 enrichment R.

**Q.** With B22 as the binder, how does the binding signal read?
**A.** Its binding signal is 0.698 enrichment R.

**Q.** Which binding signal does the source give for B23 here?
**A.** The binding signal was 2.64 enrichment R.

**Q.** For B24, which binding signal is on record?
**A.** The binding signal was 39 enrichment R.
